Out of some 31,000 sequences screened, about 1,400 (4.5%) were called active.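 How the source made its calls: active means median seed-adjusted z-score above 1 or below -1; inactive means the rest.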 The full list was thinned out, with actives kept by preference.
Experiment: Novel Modifiers of Survival Motor Neuron (SMN) Protein: Gene Identification via Genome-wide siRNA Screen;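 further: luminescence tracks full-length SMN protein made from the SMN2 reporter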
Conditions: HEK293T SMN2-luciferase reporter, siRNA knockdown, 72 h; actives lie on both sides
Procedure, shortened: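 HEK293T cells stably expressing an SMN2 splicing/cDNA-luciferase reporter were reverse-transfected with a druggable-genome siRNA library and read by luminescence at 72 hours; hits defined by MAD score above 1.0 or below -1.0.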

| Sequence | median seed-adjusted z-score |
| --- | --- |
| GGAAAUCCUUCAUAUACAATT against ZNF549 | 0.0114 (inactive) |
| AGGUCAAUGUGACUUUCCATT against KCNJ10 | -0.0371 (inactive) |
| GGCUUAUACAAUGUCAACATT against HOXA7 | -0.129 (inactive) |
| GCAUAGCUCUCGAUAAGAATT against MYH4 | -1.8 (active) |
| GAGCAUCUUUGAUCGAGAATT against SPINK5 | 0.26 (inactive) |
| UGCCCGUCAUUGUCUCCAATT against KCNA7 | 0.394 (inactive) |
| GACUAGUACUUACGGCUUUTT against RBM15 | -0.409 (inactive) |
| GCCGUUUGACCAUACAUUATT against SNTB1 | 0.488 (inactive) |
| CUGCAAGACUUGGAGCUAATT against HDLBP | -1.18 (active) |
| CAUUUGGUCUAGACAGUUUTT against TDP1 | -0.352 (inactive) |
| GGAGUUUGAGGUAUACCUATT against IL6 | -0.436 (inactive) |
| UCUGCUAACCUGAAAGUAATT against CARD8 | 0.115 (inactive) |
| GGAAAUCUCGUGAUUUUCATT against TEAD1 | 1.31 (active) |
| GUUUAUUUCGUACACUAAATT against KTI12 | 0.0814 (inactive) |
| GGGUGUCUAAAGGUACAUATT against FSD2 | 0.359 (inactive) |
| GUGUAAGGAUCAAAAAGAATT against ZNF682 | -0.155 (inactive) |
| GGGUGAAGUCUCUCAAGAATT against LLGL1 | -1.13 (active) |
| CAUCUUUGCUAGUAAUCUATT against UBA7 | 2.41 (active) |
| AGGUCAUUGCUGAGAAGUATT against FMNL1 | -0.3 (inactive) |
| CAGGGUCUAUGGUACCGUUTT against UBE3C | 0.0341 (inactive) |
| CGAUAUGGAAAAUCCCUAUTT against ANXA10 | 0.0445 (inactive) |
| GAAUUUGCGAUGUACUUAATT against CSNK1A1 | -0.608 (inactive) |

| Sequence | median seed-adjusted z-score |
| --- | --- |
| CCAUCAUCGACACACCCAATT against PRSS27 | 1.03 (active) |
| CCAUCACGUUCAUUACCUUTT against GAN | -1.07 (active) |
| GGCUAUAGGGUGUAUAUUUTT against CDK8 | -1.47 (active) |
| GCCUCCCACUACUUUGAAATT against IL2RB | 0.333 (inactive) |
| CUCCUAAAGUGCAUCGCAATT against GUF1 | 0.119 (inactive) |
| CAUUCGACAUAGAAGAGUUTT against ZNF551 | -0.171 (inactive) |
| UCCUCAAGAGUUCACCUAUTT against FCRL2 | -0.294 (inactive) |
| GGACCACAAGGGAAUACAATT against KHDRBS1 | 0.0916 (inactive) |
| AGAUAACUGGAAAAUGUCUTT against SLC22A18AS | 0.0382 (inactive) |
| GGCUUUUAAGACUAAGGAATT against TRIM69 | 0.214 (inactive) |
| CGGUCUACAGCAUCGAGUATT against IL22RA1 | -1.14 (active) |
| CAUUGGAAAGUGCGAGUUATT against HUWE1 | 0.734 (inactive) |
| CGGUGACCAUAGUACAACATT against FOXK2 | -0.348 (inactive) |
| GCCUAUUAUGGAGAAAAGATT against HES1 | -0.262 (inactive) |
| CGAGGACACUCAAACGGAUTT against TAF7L | -0.14 (inactive) |
| CGGUCAUGCUGAUCACCUUTT against GPR119 | -0.382 (inactive) |
| GCAUCUGCUGUAUCGAUGATT against MCM4 | 0.0057 (inactive) |
| CAGUUACUCUGGGAGUAUATT against PRPF3 | -0.289 (inactive) |
| GAACUCAUCAAAAUGCACATT against KLF15 | -0.45 (inactive) |
| GAAUAGAGGAUAUCCUUGATT against KYNU | 0.00735 (inactive) |
| CACUGUCCUUGGGUGAAUATT against ZDHHC20 | -0.936 (inactive) |
| GAACAUAUCAAGACCGGUUTT against MED30 | -2.06 (active) |

| Sequence | median seed-adjusted z-score |
| --- | --- |
| GCCCAUCACCUCUUCAUGATT against RAMP1 | -0.031 (inactive) |
| GCAAGGCUUUUGACGUAGATT against MAP3K6 | 0 (inactive) |
| GGAUCCCGCUGCACAAGUUTT against CTSD | -0.282 (inactive) |
| GAACUUACCUUCAACUACATT against NSD1 | -0.372 (inactive) |
| CCGUGUACGUGGAUGAUGATT against LPHN1 | -1.03 (active) |
| CAAGAUUCUUGACCUUGAATT against PDP2 | -0.0726 (inactive) |
| AGACGUACCGAGAGGAGUATT against PLA2G2F | 0.508 (inactive) |
| CCAACAUACUAGUCAAUAATT against EFTUD1 | -1.39 (active) |
| GUCCCGCAGAUUCAACAAATT against SSBP3 | 0.00592 (inactive) |
| GCUUCAAUGAGACAACCCUTT against IP6K2 | -0.193 (inactive) |
| CAUCAAUGGUCAUAAUGCATT against HNRNPA2B1 | 1.33 (active) |
| GGAUGAUUUAGAAUUGUCATT against ATP6V0C | -0.389 (inactive) |
| GAUGAUAGCCAAACCCUCATT against ZNF626 | 0.185 (inactive) |
| CGAGUUUGAUGAAAGAGGATT against NT5E | 0.199 (inactive) |
| AGCUCACCAGAGAAAUUUUTT against CHDH | 0.0241 (inactive) |
| GAACAGAUCCGGAAGAAGATT against NR1H2 | 0.069 (inactive) |
| GCACUUACGAUGACCGGCATT against TNFAIP1 | 0.0766 (inactive) |
| GGUCUACUUCUACUACAAUTT against UTY | -0.538 (inactive) |
| UCAACCCUCUGAUAGAAGATT against EID2 | -1.04 (active) |
| CCAUGUGAUUAUGUACUCATT against ELOVL4 | 0.166 (inactive) |
| AGAUGUGAAGCUCAAAUUATT against ETV7 | -0.00772 (inactive) |
| GAAUUGCUGAUAAACCUAUTT against SMNDC1 | -1.54 (active) |

| Sequence | median seed-adjusted z-score |
| --- | --- |
| GGCAUCCGCUUGUACUACATT against DBH | 0.337 (inactive) |
| GAAAAACGAUGUAAGCAAUTT against ADH1A | 0.624 (inactive) |
| GAAAUGGACCAGACACUAATT against POU2F2 | 0.163 (inactive) |
| GCAGAAUUCUGACGAUGAUTT against LEO1 | 1.2 (active) |
| CAGGCAAACCGCUACAUCATT against EN1 | 0.761 (inactive) |
| GUCCCGCUAUGACUACUUUTT against GRM2 | -0.664 (inactive) |
| GGAUCGAUUCUGAAUAUGATT against PAPSS1 | -0.648 (inactive) |
| GGGUAACUGUUGAUAACCATT against POGK | 0.938 (inactive) |
| GCCUUACUCUGAUCUGGUATT against IL1RAP | -0.23 (inactive) |
| GUCACUUCAUGGGCAAGAATT against NMB | 0.746 (inactive) |
| CCAUCCUUCAGGCGAAUUATT against ACTR8 | -0.366 (inactive) |
| GGAUAUCGCACUUCACUCATT against ELL | -0.497 (inactive) |
| GGCUUUUACCCGCAUGUCATT against ZNF460 | -0.302 (inactive) |
| CCCUUCGCGUUGUUGCUCATT against DHRS1 | 0 (inactive) |
| AUAUCGCUGUGAUGCAAAATT against PLA2G12B | -0.162 (inactive) |
| CAAGCUCUUUGGUCAAGAATT against SNX4 | -0.144 (inactive) |
| CGAGCAUUCUCUCUUGAAATT against MED24 | -2.3 (active) |
| GCAAGACCUGGUCAGUAUATT against NOX4 | -0.246 (inactive) |
| GAUGAAGAAUGAUAAGUCATT against HNRNPC | -2.15 (active) |
| GGACCACGAUGAUCAUUGATT against CRMP1 | -0.354 (inactive) |
| GGUUUGUGAAAGCAUAUAATT against FMNL2 | 0.293 (inactive) |
| CUGUGGGAGUUAUUGUCAATT against CDH13 | 0 (inactive) |

| Sequence | median seed-adjusted z-score |
| --- | --- |
| GGACGACCGUGUAUAGUUUTT against RFESD | -0.503 (inactive) |
| CAACAGCAAUUACACCGAUTT against TMPRSS13 | 0.0584 (inactive) |
| AAGCCUACCAGGUCAAGUATT against EVI5L | 0.0497 (inactive) |
| GGACCCAAUCAACUCAAUATT against SS18 | 0.34 (inactive) |
| GGAUCUGCAUAGUGACCAATT against PSMB1 | -0.35 (inactive) |
| AAACCAUCAUGCUGAGGUGTT against FCGR2A | -0.19 (inactive) |
| UUACCAUCGUGAAGAGAAATT against CLEC5A | -1.07 (active) |
| CCAUGUUUGAACAAGCCCATT against MYL7 | -1.21 (active) |
| CAGCGUAUUUGAGAAUUUATT against ATRX | -0.158 (inactive) |
| AGGUAGAAUGGACAAGUGATT against PPP1R11 | -0.498 (inactive) |
| GCUUCAUGACAUCCGCAAATT against CTSL3 | 1.07 (active) |
| AGGUGAAUAUUGACCACUUTT against RGS5 | 0 (inactive) |
| GCUAUUUGCUGGCUACAAATT against POLR2J3 | -5.42 (active) |
| GCUCUGUGCUCUCUAGUGATT against LEFTY1 | 0.383 (inactive) |
| GGAUCUACUCGGCACUCUATT against ZBTB20 | -0.521 (inactive) |
| ACACCACGCUCAACAUCAATT against ZBED1 | 0.0567 (inactive) |
| GGGUCACAGAGGUCGAUAUTT against PDILT | -0.0994 (inactive) |
| CAGUGUUAAUGACCGAAGATT against EIF4G1 | -0.978 (inactive) |
| GGACAAGAACGGAAUUUCATT against SCLY | 0.00396 (inactive) |
| GACAGGUACUUCUAAGUCATT against AHSA1 | 0.489 (inactive) |
| CGGUGAACGGGUUGGAGAATT against PAX9 | -1.16 (active) |
